Results filed as inconclusive are left out. A call without a number means that no potency is given here. Values without a mark were called inactive. Active and inactive are the calls of the source. Calls follow the shape of the dose curve; as a rule, active = well fitted inhibition curve with a large enough effect; inconclusive = small, poorly fitted or top-dose-only effect; inactive = flat fitted curve, though single readings scatter. Where a SMILES comes first, the peptide text is derived from it. [ ]: non-standard residue; d: D form. ξ: configuration not given here. ξPhe(βξ-Me) = CC(c1ccccc1)C(N)C(=O)O; GABA = NCCCC(=O)O
Assay: P-glycoprotein substrates identified in KB-8-5-11 adenocarcinoma cell line, qHTS therapeutic library screen (AID 1346987); also: nearly all actives have a fitted effect of over 65% in size; as to activity change, negative = cytotoxicity: series mostly up to about 44 µM
How it was run: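 In this qHTS, P-gp-rich KB-8-5-11 cells received library compounds across a concentration range. Viability was quantified by luminescence after 72 h at 37 degree C.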
Potency is read from the fitted curve at half-maximal effect.

SMILES	Potency	activity change, negative = cytotoxicity
CCC(C)C(=O)OC1CC(C)C=C2C=CC(C)C(CCC(O)CC(O)CC(=O)O)C21 (configuration not stated)	inactive	
COC(=O)c1c(C)cc(OC(=O)c2c(C)cc(OC)cc2OC)cc1O[C@@H]1O[C@H](CO)[C@@H](O)[C@H](O)[C@H]1O	inactive	
CC1C=CC2CCCCC2C1CCC1CC(O)CC(=O)O1 (configuration not stated)	inactive	
C[C@@H]1C(=O)O[C@H]2[C@@H](O)C34[C@H]5C[C@@H](C(C)(C)C)C36[C@@H](OC(=O)[C@@H]6O)O[C@@]4(C(=O)O5)[C@@]12O (some centres not stated)	inactive	
Cc1ccc(NC(=O)c2ccc(CN3CC[C@H](N(C)C)C3)c(C(F)(F)F)c2)cc1Nc1nccc(-c2cncnc2)n1	inactive	
CC(C)C(C#N)O[C@@H]1O[C@H](CO[C@@H]2O[C@@H](C)[C@H](O)[C@@H](O)[C@H]2O)[C@@H](O)[C@H](O)[C@H]1O (some centres not stated)	inactive	
O=C(O)c1ccc(CN2CCC(CN[C@@H]3C[C@H]3c3ccccc3)CC2)cc1	inactive	
CC(=O)N1CCN(Cc2ccc([C@H](C)Nc3nccc(N4C(=O)OC[C@@H]4C(C)C)n3)cc2)CC1	inactive	
C[C@@H]1C(=O)O[C@H](C)[C@H]1CC(=O)[C@](C)(O)[C@H]1CC[C@@]2(O)C3=CC(=O)[C@@H]4C[C@@H](O)[C@@H](O)C[C@]4(C)C3CC[C@]12C (some centres not stated)	inactive	
C[C@@H]1O[C@@H](O[C@H]2[C@H](O)[C@@H](O[C@@H]3O[C@H](CO)[C@@H](O)[C@H](O[C@@H]4O[C@H](CO)[C@@H](O)[C@H](O)[C@H]4O)[C@H]3O)[C@H](O[C@H]3CC[C@@]4(C)C(=CC[C@@H]5C4CC[C@@]4(C)C5C[C@@H]5OC6(CC[C@@](C)(CO[C@@H]7O[C@H](CO)[C@@H](O)[C@H](O)[C@H]7O)O6)[C@@H](C)[C@@H]54)C3)O[C@@H]2CO)[C@H](O)[C@H](O)[C@H]1O (some centres not stated)		3.17% [at 9.29 µM]
COc1ccc2nc(S(=O)(=O)Cc3ncc(C)c(OC)c3C)[nH]c2c1	inactive	
C[C@@H]1O[C@@H](O[C@H]2[C@@H]3C=CO[C@@H](O[C@@H]4O[C@H](CO)[C@@H](O)[C@H](O)[C@H]4O)[C@@H]3[C@@]3(CO)O[C@@H]23)[C@H](OC(=O)/C=C/c2ccc(O)c(O)c2)[C@H](O)[C@H]1O	inactive	
Cc1nc2sc(C(=O)NCc3ccncc3)c(N)c2c(C)c1Cl	inactive	
CC1NC(=O)CCCNC(=O)C(Cc2c[nH]c3ccccc23)NC(=O)C(C)NC(=O)C(C(C)C)NC(=O)C(C(C)c2ccccc2)NC(=O)C(C(C)C)NC1=O (stereo not drawn) (cyclo([GABA]AV[ξPhe(βξ-Me)]VAW); configuration not given here)	inactive	
C=C1OC2CC(C(=O)O)C=CC2NC1=O (configuration not stated)	inactive	
COC1CC(O[C@H]2CC[C@@]3(C)C(CCC4C3[C@H](OC(C)=O)[C@@H](OC(=O)/C=C/c3ccccc3)[C@]3(C)C(C(C)=O)CC[C@]43O)C2)OC(C)C1OC1CC(OC)C(OC2CC(OC)C(OC3OC(C)C(OC4OC(CO)C(O)C(O)C4O)C(OC)C3O)C(C)O2)C(C)O1 (some centres not stated)		-0.0477% [at 9.29 µM]
COc1cc2nc(N3CCCC3)nc(NCCCCCN3CCCC3)c2cc1OC	inactive	
Cc1cccc(Oc2cnc(=O)[nH]c2)c1	inactive	
Cc1noc(=O)c2ccc(NC(=O)C(O)(CC(C)(C)c3cccc4c3OCC4)C(F)(F)F)cc12 (configuration not stated)	inactive	
CC[C@@H](O)C[C@@H]1C(C)=C[C@@H]2CCCC[C@@H]2[C@@]1(C)C(=O)O	inactive	
C/C1=C\C[C@]2(C)C(=O)C(O)=C([C@H](C)CO)[C@H]2C/C=C(\C)[C@@H](O)CC/C(C)=C/CC1	inactive	
CC(C)Oc1ccc(C(=O)NC(CNC(=O)CN(C)C)Cc2ccc(-c3cn4cccc(C(C)O)c4n3)cc2)cc1Cl (configuration not stated)	6510 nM (active)	
CC1=C(C(=O)O)/C(=C\CO[C@@H]2O[C@H](CO)[C@@H](O)[C@H](O)[C@H]2O)C(OC(=O)/C=C/c2ccc(O)cc2)C1 (some centres not stated)	inactive	
COc1cc(OC)c(/C=C/S(=O)(=O)Cc2ccc(OC)c(NCC(=O)O)c2)c(OC)c1	461 nM (active)	
COC(=O)C[C@H]1C(C)(C)[C@H](OC(C)=O)C2CC3=C4CC(=O)O[C@@H](c5ccoc5)[C@]4(C)CCC3[C@@]1(C)C2=O (some centres not stated)	inactive	
O=C(O)c1ccccc1NC(=O)N1CCC(c2ccccc2C(F)(F)F)CC1	inactive	
Cc1ccc(C(=O)N(CCCN)C(c2oc3cc(Cl)ccc3c(=O)c2Cc2ccccc2)C(C)C)cc1 (configuration not stated)	517 nM (active)	
